Results from PubChem BioAssay AID1259400 (National Center for Advancing Translational Sciences (NCATS), 2018).
Hit rate of the full screen: of about 350,000 compounds, about 2,100 (0.6%) were called active. Another 1% or so got no clear call; they are omitted. What follows is part of a selection rich in actives, with near analogues and random picks from the rest. A number with no mark means an inactive call.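 How the source made its calls: active means activity change of -60% or lower, but not beyond a set lower limit; inconclusive means change between -60% and -40%, or beyond the set limit; inactive means change above -40%.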

Target: Relaxin receptor 1 (Homo sapiens) (UniProt Q9HBX9)
Sequence (Q9HBX9 whole entry, looked up): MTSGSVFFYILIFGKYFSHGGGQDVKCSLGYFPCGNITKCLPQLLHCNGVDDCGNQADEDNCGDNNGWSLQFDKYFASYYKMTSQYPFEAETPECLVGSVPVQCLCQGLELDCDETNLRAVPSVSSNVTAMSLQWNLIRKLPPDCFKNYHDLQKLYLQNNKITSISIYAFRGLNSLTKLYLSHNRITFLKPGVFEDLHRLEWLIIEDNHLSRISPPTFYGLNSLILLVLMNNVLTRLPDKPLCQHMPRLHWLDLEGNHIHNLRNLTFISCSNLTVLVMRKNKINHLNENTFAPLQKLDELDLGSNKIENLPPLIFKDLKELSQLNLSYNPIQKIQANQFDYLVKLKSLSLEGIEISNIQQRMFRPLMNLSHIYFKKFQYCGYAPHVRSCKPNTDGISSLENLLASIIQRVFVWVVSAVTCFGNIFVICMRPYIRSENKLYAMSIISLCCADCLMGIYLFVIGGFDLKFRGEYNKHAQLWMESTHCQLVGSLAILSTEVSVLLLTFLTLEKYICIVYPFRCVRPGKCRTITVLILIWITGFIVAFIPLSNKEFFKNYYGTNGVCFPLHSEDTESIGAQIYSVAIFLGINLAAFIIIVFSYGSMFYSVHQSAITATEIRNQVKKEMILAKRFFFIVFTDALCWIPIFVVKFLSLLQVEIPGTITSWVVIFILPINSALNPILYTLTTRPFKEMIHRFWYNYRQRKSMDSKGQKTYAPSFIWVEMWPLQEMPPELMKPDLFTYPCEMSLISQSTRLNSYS
Assay: qHTS Assay for Antagonists of the Relaxin Receptor RXFP1
Conditions: HEK293-RXFP1, relaxin-stimulated cAMP HTRF, 30 min; at 57.5 µM; active compounds read low
On the % scale 0 is the no-effect control and ±100 the full control effect.

| SMILES | activity change, negative = inhibition |
| --- | --- |
| CCOC(=O)C1Cn2c(nc3c(c2=O)C(C)(CC)Cc2ccccc2-3)S1 (stereo not drawn) | -6.89% |
| O=C(O)c1ccc(N/N=C/c2cn(-c3ccccc3)nc2-c2cccs2)cc1 | -105% (active) |
| COC(=O)c1nc(Cl)c(Cl)nc1N | -98.8% (active) |
| O=c1cnnc(Nc2ccccc2)[nH]1 | 9% |
| Fc1ccc(Nc2nc(SCc3ccccc3Cl)nc3ccccc23)cc1 | -23.1% |
| Cc1cccc2sc(N(CCCN(C)C)C(=O)CCS(=O)(=O)c3ccccc3)nc12 | 10.5% |
| COc1ccc(NC(=O)CSc2nccn2C2CCCC2)cc1OC | 6.9% |
| COc1ccc(CCNC(=O)c2c3c(nc4ccccc24)C(=O)N(C2CCCCC2)C3)cc1OC | -34% |
| CCCn1c2ccccc2c2cnn(CC(=O)N3CCCC(C(=O)OCC)C3)c(=O)c21 (stereo not drawn) | 3.38% |
| Cc1cccc(NC(=O)Cn2cc(S(=O)(=O)Cc3ccccc3Cl)c3ccccc32)c1 | -19.7% |
| Cc1noc(/C=C/N(C)C)c1S(=O)(=O)N1CCCC(C(=O)Nc2cccc(F)c2)C1 (stereo not drawn) | -3.51% |
| O=C(NCCN1CCOCC1)c1ccc(/C=C2\Sc3ccccc3N(Cc3ccc(F)cc3)C2=O)cc1 | -82.1% (active) |
| CCOc1ccc(Nc2ncnc3scc(-c4ccc(OC)cc4)c23)cc1 | -16.5% |
| Cc1ccc(N=C2NC(=O)/C(=C/C=C/c3ccco3)S2)cc1C | -82.4% (active) |
| Cc1ccccc1NC(=S)NC(=O)Cc1ccc(Cl)cc1 | -24.7% |
| Cc1ccccc1CNC(=O)CCC(=O)N1Cc2ccccc2Oc2ncccc21 | -120% (active) |
| COc1ccccc1Nc1c2c(nc3ccc(NC(=O)/C=C/c4cc(OC)c(OC)c(OC)c4)cc13)CCCC2 | 5.51% |
| O=C(NCCN1CCOCC1)/C(=C/c1ccc(F)cc1)NC(=O)c1ccccc1 | 12.6% |
| COC(=O)[C@@H]1CC2=CC(=O)CC[C@]2(C)[C@@]23O[C@@H]2C[C@@]2(C)[C@@H](CC[C@@]24CCC(=O)O4)[C@H]13 | 12.2% |
| COC(=O)c1c(NC(=O)c2cc(=O)c3c(C)cc(C)cc3o2)sc2c1CCCC2 | 3.21% |

| SMILES | activity change, negative = inhibition |
| --- | --- |
| Cc1ccc(N(C(=O)c2snc(C(N)=O)c2N)C(C(=O)NCC2CCCO2)c2c[nH]c3ccccc23)cc1 (stereo not drawn) | -19% |
| O=C(Cn1nc(Cc2cccnc2)c2ccccc2c1=O)N1CCN(c2ccccc2F)CC1 | 5.94% |
| COC(=O)c1ccc(NC(=O)c2cnn(-c3ccc(Cl)cc3)c2C2CCN(C(=O)OC(C)(C)C)CC2)cc1 | -12.3% |
| O=c1oc2ccccc2c(=O)c2ccccc12 | 10.6% |
| O=C(Nc1c(C(=O)N2CCN(c3ccc(F)cc3)CC2)oc2ccccc12)c1ccco1 | -14.5% |
| O=C(COC(=O)c1ccc(Oc2ccccc2)cc1)Nc1nnc(-c2ccccc2)o1 | -76.2% (active) |
| O=C(NNC(=O)c1ccco1)Nc1ccccc1 | -5.56% |
| Cc1ccc(Cl)cc1N1CCN(C(=O)c2cccn3c(=O)c4cc(Cl)ccc4nc23)CC1 | 3.52% |
| CC(NCc1ccccc1OC1CCCC1)c1ccccc1 (stereo not drawn) | -60.9% (active) |
| CCOC(=O)c1ccc(NC(=O)C2CC(=O)N(c3ccc(C(C)C)cc3)C2)cc1 (stereo not drawn) | 4.6% |
| O=C(Nc1ccccc1Cl)/C(Cl)=C(\Cl)S(=O)c1ccccc1 (stereo not drawn) | -106% (active) |
| COc1ccc(OC)c(CNC(=O)CN2C(=O)CCn3nc(-c4cn(C)c5ccccc45)cc32)c1 | -2.73% |
| Cc1ccc(CN(C(=O)COc2ccc(Cl)cc2C)C2CCS(=O)(=O)C2)o1 (stereo not drawn) | -6.16% |
| COc1cccc2sc(N(CCCN(C)C)C(=O)C(c3ccccc3)c3ccccc3)nc12 | -77.3% (active) |
| CCOc1ccc(-c2nonc2NC(=O)c2oc3ccc(C)cc3c2C)cc1OCC | 6.02% |
| O=C(N/N=C/c1ccc(O)c(O)c1)C1c2ccccc2Oc2ccccc21 | -17.9% |
| CN1C(=O)c2ccccc2Sc2ccc(NC(=O)Cc3ccc(Cl)cc3)cc21 | -36% |
| Cc1cccc(N2CCN(C(=O)c3cnc(N4CCCC4)nc3C)CC2)c1C | -77.6% (active) |
| CCN(C(=O)CN1C(=O)/C(=C/c2ccc(F)cc2)SC1=S)C1CCS(=O)(=O)C1 (stereo not drawn) | 5.31% |
| Cc1ccccc1N/C(SCc1ccc(Cl)cc1)=C(/C#N)C(N)=O | -65.6% (active) |

| SMILES | activity change, negative = inhibition |
| --- | --- |
| Cc1cc(-c2ccccc2)n2nc(-c3ccccc3)cc2n1 | -15.7% |
| O=C(Nc1ccc(Oc2ccccc2)cc1)C1CCN(S(=O)(=O)c2ccc(Cl)cc2)CC1 | -26.7% |
| O=C(/C=C/c1cc2c(cc1Br)OCO2)NCc1ccc(Cl)cc1 | 0.543% |
| COc1ccc(Cn2ccn(Cc3cccc(OC)c3)c(=O)c2=O)cc1 | 1.35% |
| Cc1ccc(O)c(NC(=O)c2cc(-c3ccc(F)cc3)no2)c1 | -3.02% |
| CCCSc1ncc(Cl)c(C(=O)Nc2c(C(=O)Nc3ccccc3)oc3ccccc23)n1 | 4.58% |
| CCOc1cccc2c1N[C@@H](c1ccc(C(=O)O)cc1)[C@H]1CC=C[C@@H]21 | -4.8% |
| O=C(OCCN1CCOCC1)c1cccnc1Nc1cccc(C(F)(F)F)c1 | -38.4% |
| CCc1cccc(C)c1Nc1c(-c2ccc(N(C)C)cc2)nc2ncccn12 | -15.1% |
| O=C(N/N=C\c1cc2c(cc1Cl)OCO2)c1ccc(Br)s1 | 5.05% |
| O=S(=O)(NCC(c1ccccc1)N1CCc2ccccc21)c1ccccc1 (stereo not drawn) | -18.8% |
| Cc1c(NC(=O)Cc2ccccc2)cccc1-c1nc2cccnc2s1 | 5.77% |
| COc1ccc(NC(=O)N2CCCC(c3nc(-c4ccc(F)cc4)no3)C2)cc1 (stereo not drawn) | 2.56% |
| CCc1ccc(S(=O)(=O)c2nnn3c2nc(N2CCN(CC)CC2)c2sccc23)cc1 | -12.6% |
| CCCCN1C(=O)C(C)=C(C)C1OCCc1ccc(OC)c(OC)c1 (stereo not drawn) | -1.03% |
| Cc1cccc(NC(=O)c2nc(S(=O)(=O)Cc3ccccc3)ncc2Cl)c1 | -89.5% (active) |
| CCS(=O)(=O)c1ncc(N(Cc2ccc(F)cc2)Cc2ccco2)c(C(=O)Nc2cc(C)ccc2C)n1 | -11.8% |
| CCOC(=O)c1c(NC(=O)CSc2nnc(CNc3ccc(C)cc3C)o2)sc(C)c1C | -10.8% |
